The campaign covered roughly 85,000 compounds. About 5,100 (6%) were called active. The list comes from a sample in which actives are over-represented; it also holds similar structures and randomly drawn compounds. Unmarked numbers belong to inactive results.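 The calls were made as follows: active = viability at or below 40%; inactive = viability above 40%.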
assay: H69AR cell viability reduction – human, 86K library, primary screen (AID 598); conditions: H69AR lung tumor viability, ATP luminescence, 72 h; at 10 µM; active compounds read low;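 also: multidrug resistant small cell line overexpressing MRP-1 efflux transporter; 100% = mean luminescence of untreated control wells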

| Compound | viability |
| --- | --- |
| CCN1CC=C2C(C#N)=C(N)C(C#N)(C#N)[C@H](c3ccoc3)[C@H]2C1 | 84.8% |
| Cc1cc(C)n(-c2nnc(C)n2NC(=O)c2cccc(Cl)c2)n1 | 88.1% |
| c1ccc2c(NCC3CCCO3)nc(-c3ccncc3)nc2c1 (stereo not drawn) | 35.5% (active) |
| Cn1cc(S(=O)(=O)N2CCN(c3ccc(F)cc3)CC2)c(=O)n(C)c1=O | 91.4% |
| Cc1ccc(-n2c(SCC(=O)NCc3ccc4c(c3)OCO4)nnc2-c2cccnc2)c(C)c1 | 35.1% (active) |
| COC(=O)C1=C(C)N=C2SC(C)C(=O)N2C1/C=C/c1ccccc1 (stereo not drawn) | 85.8% |
| CNC(=O)c1nnc(Cc2ccc(Cl)cc2)o1 | 97.8% |
| CC(C)(C)c1ccc(OC2=CS(=O)(=O)c3ccccc32)cc1 | 88% |
| Cc1nc2ccccc2c(=O)n1CCCn1ccnc1 | 99% |
| COc1cccc2cc(C(C)N(CCCN3CCOCC3)C(=O)Nc3ccc(Cl)cc3)oc12 (stereo not drawn) | 31.7% (active) |
| CCOc1ccc(S(=O)(=O)NCCSc2ccccc2)cc1 | 105% |
| Oc1c(CN2CCN(c3ccc(F)cc3)CC2)cc(Cl)c2cccnc12 | 5.07% (active) |
| NC(=O)c1ncc(C(F)(F)F)cc1Oc1ccc(F)cc1 | 102% |
| CC(C)(C)C1CCc2c(sc3nc(SCC(N)=O)nc(N)c23)C1 (stereo not drawn) | 2.44% (active) |
| COC(=O)c1sc(=S)n(-c2ccc(Cl)cc2)c1C | 90% |
| CCOC(=O)N1CCC(N(CCOC)C(=O)Nc2ccc(C)c(C)c2)CC1 | 44.7% |
| Cn1c(SCC(=O)C(C)(C)C)nnc1-c1ccccn1 | 98.3% |
| CC(C)C(NC(=O)c1ccc(Cl)cc1)C(=O)O (stereo not drawn) | 111% |
| O=C(NCC(=O)N(Cc1cccs1)C(C(=O)NC1CCCCC1)c1ccco1)c1cccs1 (stereo not drawn) | 82.2% |
| CCN1CCN(C(=O)C2(NC(=O)Nc3cccc(F)c3)CCCCC2)CC1 | 90.9% |
| O=C(NCCCn1ccnc1)Nc1ccc(Cl)cc1Cl | 93.2% |
| CO/N=C(/CS(=O)(=O)c1ccc(Br)cc1)c1ccc(OC)cc1 | 31.4% (active) |
| COC(=O)c1c(C)c(C)nc(N)c1C#N | 98.1% |
| CC[C@]1(O)CC2CN(CCc3c([nH]c4ccccc34)[C@@](C(=O)OC)(c3cc4c(cc3OC)N(C=O)[C@H]3[C@@](O)(C(=O)OC)[C@H](OC(C)=O)[C@]5(CC)C=CCN6CC[C@]43[C@@H]65)C2)C1 (stereo partly drawn) | 31.9% (active) |
| Cc1ccc2nc(-c3ccc(SCC(=O)Nc4cc(C)on4)nc3)[nH]c2c1 | 10.7% (active) |
| Cc1nc2cc(NC(=O)NCc3ccccc3)ccc2o1 | 95.1% |
| CCOC(=O)c1cc2n(c1C)-c1ccccc1C2=O | 90.3% |
| Cc1ccc(/C=N/NC(=O)Cn2nc(C)c(Br)c2C)o1 | 102% |

— PubChem BioAssay AID598 (SRMLSC, 2007)
